The list is not random: actives were taken first. Their share in the collection is about 2.8%.
EP2 modulator = modulators of human EP2 prostaglandin E2 receptor | P43116 | EP2-expressing cells, cAMP HTRF FRET, PGE2 co-stimulation | induction, % at 25 µM | 260,000 compounds, 0.83% hits;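 active = compounds whose cAMP rise, as percent of the full-agonist control response, exceeds 60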;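 note: rat C6 glioma line stably carrying human EP2 under a CMV promoter; the protocol text gives 20 µM as final concentration; 100% = response of wells given 1 µM PGE2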
EP2 antag = blocks the human prostaglandin E2 receptor EP2 | P43116 | C6 glioma cells expressing human EP2, cAMP TR-FRET; cells stimulated with saturating PGE2 | inhibition, % at 25 µM | 260,000 compounds, 0.52% hits | AID 1422;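 active = percent inhibition above 40 after rounding to a whole number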;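 note: rat C6 glioma host cells with rolipram phosphodiesterase inhibitor present; the protocol text gives 20 µM as final concentration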
Furin inhibitor = inhibitors of human furin; purified furin, fluorogenic substrate cleavage; 220,000 compounds, 0.061% hits; inhibition, % at 20 µM or 30 µM; P09958; in the data active = inhibition above about 25%
NCF1 inh = blocks human p47phox regulatory protein of NADPH oxidases; p47phox/p22phox peptide binding, fluorescence polarization, 2 h; inhibition, % at 24.7 µM; 220,000 compounds, 0.53% hits;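 active = inhibition above about 30%, limit read from the data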;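 note: 0% = p47phox with labelled peptide and 100% = labelled peptide alone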
HSV augment = increases HSV replication in cells | HSV replication augmentation in cells, fold increase | maximum fold increase | 220,000 compounds, 0.005% hits | AID 1956; in the data active = maximum fold increase above about 1.5; tested in PC3 cells
Wee1 stabilizer = inhibitors of human Wee1 degradation. 220,000 compounds, 1.2% hits. reporter increase, % at 5 µM. P30291. AID 1321. HeLa Luc-Wee1K328M stability, luciferase luminescence; 100% = proteasome inhibitor MG132 effect;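 active = activation above the mean of all tested compounds plus 3 SD, set per screening run, cut at about 8.8% in these data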;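 note: cells exposed to compound for 20 h before luminescence read; 0% = DMSO alone and 100% = MG132 at 30 µM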
Target sequence (P30291 whole entry K328M): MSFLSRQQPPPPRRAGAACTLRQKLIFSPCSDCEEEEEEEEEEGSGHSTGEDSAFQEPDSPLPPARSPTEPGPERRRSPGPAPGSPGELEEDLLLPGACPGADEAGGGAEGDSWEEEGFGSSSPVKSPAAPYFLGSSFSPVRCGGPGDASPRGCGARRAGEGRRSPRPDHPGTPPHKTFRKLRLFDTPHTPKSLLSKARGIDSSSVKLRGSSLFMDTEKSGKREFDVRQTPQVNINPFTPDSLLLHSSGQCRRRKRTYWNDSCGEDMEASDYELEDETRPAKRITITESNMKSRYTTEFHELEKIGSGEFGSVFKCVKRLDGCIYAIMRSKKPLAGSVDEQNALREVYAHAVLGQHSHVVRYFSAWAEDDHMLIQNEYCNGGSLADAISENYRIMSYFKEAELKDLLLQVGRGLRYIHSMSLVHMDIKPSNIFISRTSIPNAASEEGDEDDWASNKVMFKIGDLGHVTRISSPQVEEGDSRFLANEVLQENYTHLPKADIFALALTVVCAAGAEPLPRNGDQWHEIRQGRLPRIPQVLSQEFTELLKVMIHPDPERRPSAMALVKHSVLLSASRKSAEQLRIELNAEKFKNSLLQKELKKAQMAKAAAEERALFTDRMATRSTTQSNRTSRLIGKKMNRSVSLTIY
* marks the source's active call; other numbers are inactive results; i = inactive; . = no result shown.

SMILES | EP2 modulator | EP2 antag | Furin inhibitor | NCF1 inh | HSV augment | Wee1 stabilizer
CCOC(=O)Nc1ccc(C(=O)Oc2ccccc2)c(O)c1 | 34 | 9 | -5 | -8 | i | 10*
CC(=O)N/C(=C\c1ccccc1)C(=O)NCC1CCCO1 (centres undefined) | 12 | 8 | . | . | . | .
CCOc1ccccc1C(=O)NCc1ccc2c(c1)OCO2 | 3 | 16 | -35 | 12 | i | 1
Cc1ccc(CNC(=O)COC(=O)CCCOc2ccc(Cl)cc2Cl)cc1 | 17 | 2 | -5 | 72* | i | 1
CCN(CC)Cc1cc(O)c(CN(CC)CC)cc1O | -75 | 36 | -13 | 46* | i | -2
COc1cccc(-c2nc3ccc(N)cc3[nH]2)c1 | -71 | 26 | . | . | . | .
COC(=O)c1sccc1NC(=O)c1ccccc1 | -24 | 0 | -12 | 2 | i | -2
COc1ccccc1CN(Cc1cc2cc(C)c(C)cc2[nH]c1=O)Cc1nnnn1C1CCCC1 | 46 | 10 | . | . | . | .
CCn1cc(C=C2C(=O)c3ccccc3C2=O)c2ccccc21 | -284 | 42* | -15 | 75* | i | 1
O=C(O)CSc1ncnc2c1sc1nc(-c3ccccc3)c3c(c12)CCC3 | 70* | 7 | -10 | -13 | i | -2
COc1ccccc1C1(NCc2ccccc2OCCN2CCOCC2)CCCC1 | -33 | -1 | . | . | . | .
CC(=O)N(Cc1ccccc1Cl)Cc1cc2ccc(C)c(C)c2[nH]c1=O | -22 | 18 | . | . | . | .
O=c1oc2ccccc2c(O)c1/C=N/c1ncccn1 | . | 7 | . | . | i | .
O=c1c2ccccc2sn1-c1cc(S(=O)(=O)N2CCOCC2)ccc1N1CCCC1 | -36 | 14 | -17 | 58* | i | -2
COc1ccc(C2(NCc3ccc4c(c3)n(C)c(=O)n4C)CC2)cc1 | -74 | 3 | . | . | . | .
CCn1c(O)c(/C=C/c2nc3ccccc3n2CC)sc1=S | -36 | 15 | . | . | . | .
Cn1c(COc2ccccc2)nnc1SCC(=O)N(C1CCCCC1)C1CCCCC1 | 74* | 3 | . | . | . | .
CC(C)CC(=O)/C(=C\c1ccc(Cl)cc1Cl)n1cncn1 | -54 | 52* | -20 | -1 | i | -3
O=c1[nH][nH]c2c(N=Cc3ccccc3O)ccc(F)c12 | -15 | 10 | -15 | 134* | i | 4
CCN(CC)CCCNC(=S)N(CCN(C)C)Cc1cc2cc(C)c(C)cc2[nH]c1=O | -63 | 8 | . | . | . | .
NC(=O)[C@H]1CCCN1Cc1ccc2c(c1)OCO2 | 4 | 8 | . | . | . | .
CC(C(=O)N1CCCC1)N1CCN(C2CCCCC2)CC1 (centres undefined) | -5 | 9 | . | . | . | .
COc1ccc(OC)c(NC(=O)CSc2nc(C3CCCCC3)nc3ccccc23)c1 | 61* | 13 | . | . | . | .
CCCc1nc(N2CCOCC2)c(C#N)c2c1CCCC2 | 42 | 11 | -16 | -5 | i | -2
Cc1ccccc1C1(O)CCN(CC(O)c2ccc(Cl)c(Cl)c2)CC1 (centres undefined) | -69 | 11 | . | . | . | .
SMILES | EP2 modulator | EP2 antag | Furin inhibitor | NCF1 inh | HSV augment | Wee1 stabilizer
CN1CCc2c(sc(NC(=O)c3cc4cc([N+](=O)[O-])ccc4s3)c2C(N)=O)C1 | -59 | 12 | -17 | 77* | i | -1
CC(C)NC(=S)N/N=C/c1c[nH]c2ccccc12 | -12 | 15 | 5 | -12 | i | 15*
CC(=O)c1sccc1NC(=O)c1ccccc1C(=O)O | 85* | 14 | -14 | -12 | i | 2
COc1ccc(/C=N/Nc2nc(=O)[nH]nc2C)cc1OC | 9 | 6 | 4 | -3 | i | 2
CC(NC(=O)c1ncoc1-c1ccc(F)cc1)C(=O)N1CCCCC1 (centres undefined) | -63 | 4 | . | . | . | .
CCCn1nnc(NC(=O)c2sc3ccccc3c2Cl)n1 | 8 | 64* | -27 | 4 | i | 2
S=C(Nc1ccc(Br)cc1)N1CCn2cccc2C1c1cccnc1 (centres undefined) | -97 | 7 | -25 | -6 | i | 4
COC(=O)COc1cccc2c(=O)n(CC(=O)NCc3ccc(F)cc3)ccc12 | -14 | 12 | -17 | 8 | i | 12*
